Six1-Eya2 inh: Six1/Eya2 interaction inhibition. Q15475+O00167. activity change, % (concentration not given with the values). AlphaScreen GST-Six1/His-Eya2 binding, biochemical; hits give low values. 360,000 tested, 0.56% active; in the data active = activity change below about -65%; inconclusive = mostly about -30% to -63%; note: % is set by controls: 0 for no effect and ±100 for the full control effect
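Six1/Eya2 binding was read as AlphaScreen signal after compounds were pinned into GST-Six1 plus His-tagged Eya2 (5X stock 250/500 nM) in pH 8.0 Tris/NaCl/TCEP buffer, beads added, then incubated 1 h, 37 C, dark.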
JMJD2A Tudor inh: blocks the human JMJD2A Tudor domain; O75164; AlphaScreen JMJD2A-Tudor / H3K4me3 peptide binding; Potency, µM (highest dose often 114 µM), for inactives: top-dose activity change, negative = inhibition, hits mostly inhibitors; 390,000 tested, 4.4% active; note: potency is the fitted concentration of half-maximal effect; % is set by controls: 0 for no effect and ±100 for the full control effect; nearly all actives have a fitted effect of over 50% in size
CtBP-E1A blk: blocks the CtBP interaction with E1A | AlphaScreen GST-E1A/His-CtBP binding, 1536-well; hits give low values | activity change, % (concentration not given with the values) | 340,000 tested, 0.49% active; in the data active = activity change below about -65%; inconclusive = mostly about -30% to -63%; note: % is set by controls: 0 for no effect and ±100 for the full control effect
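In 5 uL wells, 23 nL compound meets equimolar GST-E1A and His-CtBP (5X stock 125 nM each) for 2 h, 37 °C. Beads (5X, 50 ug/mL) then 1 h, 37 °C, dark.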
G9a block: blocks human histone lysine methyltransferase G9a; Potency, µM (series often up to 102 µM), for inactives: at the highest dose activity, negative = inhibition, hits mostly inhibitors; Q96KQ7; G9a H3K9 monomethylation, AlphaScreen, 2 h; 350,000 tested, 8.8% active; note: potency is the fitted concentration of half-maximal effect; % is set by controls: 0 for no effect and ±100 for the full control effect; nearly all actives have a fitted effect of over 75% in size
Target sequence (Q96KQ7 913-1193 limits assumed): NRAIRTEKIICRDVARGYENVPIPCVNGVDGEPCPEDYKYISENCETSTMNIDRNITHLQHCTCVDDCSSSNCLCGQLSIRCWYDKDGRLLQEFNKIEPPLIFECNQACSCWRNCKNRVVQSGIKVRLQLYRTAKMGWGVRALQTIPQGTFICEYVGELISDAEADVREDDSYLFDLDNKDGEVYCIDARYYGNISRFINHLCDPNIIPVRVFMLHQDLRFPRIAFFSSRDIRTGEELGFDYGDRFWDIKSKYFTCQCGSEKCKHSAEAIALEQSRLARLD
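G9a (20 nM) was preincubated 15 min with compound, then reacted 2 h at room temperature with 500 nM biotin-H3K9 peptide and 20 µM SAM. Monomethyl-H3K9 detected by AlphaScreen using anti-H3K9me1 antibody.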
HP1b chromo inh: inhibitors of HP1-beta chromodomain binding to methylated histone tails. P83916. 390,000 tested, 0.56% active. Potency, µM (top dose mostly 114 µM), for the others: top-dose activity change, negative = inhibition, actives largely listed as inhibitors. AlphaScreen HP1-beta / biotin-H3K9me3 peptide binding; note: potency is the fitted concentration of half-maximal effect; nearly all actives have a fitted effect of over 70% in size
Target sequence (P83916 whole entry, looked up): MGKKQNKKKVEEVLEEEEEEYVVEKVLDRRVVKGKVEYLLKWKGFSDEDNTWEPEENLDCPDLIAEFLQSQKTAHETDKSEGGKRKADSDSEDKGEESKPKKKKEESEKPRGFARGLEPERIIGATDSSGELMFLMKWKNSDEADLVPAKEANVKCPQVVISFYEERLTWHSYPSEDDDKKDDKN
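HP1-beta protein (50 nM final) preincubated 30 min at room temperature with biotinylated H3(1-18)K9me3 peptide (50 nM) in PBS pH 7.4, 0.01% Tween-20, then compound added for 30 min. AlphaScreen streptavidin donor/nickel chelate acceptor beads (10 ug/mL final), 30 min dark, luminescence read.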
BAZ2B block: blocks human BAZ2B. Q9UIF8. AlphaScreen BAZ2B-H3K14Ac peptide displacement. Potency, µM (highest dose often 114 µM), for the others: at the highest dose activity change, negative = inhibition, usual class: inhibitors. 360,000 tested, 4.4% active; note: potency is the fitted concentration of half-maximal effect; % is set by controls: 0 for no effect and ±100 for the full control effect; nearly all actives have a fitted effect of over 60% in size
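AlphaScreen displacement of biotin-H3(5-23)K14Ac peptide (50 nM final) from BAZ2B (50 nM final) in PBS pH 7.4, 0.01% Tween-20; complex preformed 30 min RT, then compounds (top 110 uM) 30 min RT, beads 20 min dark.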
* marks the source's active call; other numbers are inactive results; u = inconclusive; x = no result shown; ! = not confirmed by another sample; [ ] = remark or other dose. The list is not random: actives were taken first. Their share in the collection is about 10%. Unless noted, calls come from the whole dose curve; as a rule, active = well fitted inhibition curve with a large enough effect; inconclusive = small, poorly fitted or top-dose-only effect; inactive = no such curve, though single readings can be large or run the other way.

SMILES	Six1-Eya2 inh	JMJD2A Tudor inh	CtBP-E1A blk	G9a block	HP1b chromo inh	BAZ2B block
O=c1[nH]c(=O)n(Cc2ccccc2)c(O)c1/C=N/NCCO	u	56.2µM*	-6.3	50.1µM*	36.1%	50.1µM*
CCOP(=O)(Cc1cc(C(=O)CC)c(C)o1)OCC	-4.8	9.4%	-0.5	8.91µM*	54.8%	-5.1%
CC(C)Cc1nc2cccnc2n1C1CCNCC1	x	-7.0%	x	-30.0%[59 µM]	15.4%	-4.5%
O=c1c2ccccc2nc(CN2CCOCC2)n1-c1ccccc1F	5.4	-14.5%[57.1 µM]	9.9	u	46.0%	-15.1%
Cc1ccc(N/N=C/C=C/c2ccco2)cc1	-0.9	50.1µM*	-3.9	x	u	x
C[CH2][Hg][S]c1ccccc1C(=O)O	3.2	17.8µM*	-17.9	u	u	x
CN(C)c1ccc(/C=C/C=C/c2sc3ccccc3[n+]2C)cc1	5.8	u	6.3	u	u	u
Cc1cccc(N2CCN(C(=O)CCCCn3c(=O)[nH]c4ccsc4c3=O)CC2)c1C	x	-33.1%	x	-29.0%[59 µM]	-0.6%	u
NC(=O)CSc1nc2cc(S(=O)(=O)N3CCOCC3)ccc2o1	10.1	-23.4%	-0.4	x	u	x
O=C1/C(=C\c2cc3c(cc2Br)OCO3)N2CCC1CC2	-1.2	-12.5%	3.3	44.7µM*	12.1%	-9.4%
Cc1ccc(-c2nc(CS(=O)CC(=O)NC3CCCC(C)C3C)c(C)o2)cc1 (stereo not drawn)	-0.9	-21.1%	-6.2	35.5µM*	28.5%	-19.4%
Cc1nc2c(c(N3CCOCC3)n1)OCC(=O)N2	-0.7	3.0%	4.8	13.5%	46.7%	-5.5%
CNc1ccc2oc(C[C@@H]3OC4(CC[C@@H]3C)O[C@H](C(C)C(=O)c3ccc[nH]3)[C@H](C)C[C@H]4C)nc2c1C(=O)O (stereo partly drawn)	x	x	x	17.8µM*	x	x
CN1CC(C(=O)c2ccc(Cl)cc2)C(c2ccccc2)C1 (stereo not drawn)	-6.5	-23.9%	x	44.7µM*	-9.4%	-16.1%
Cc1ccc(NC(=O)CN2C(=O)CN=C(c3ccccc3)c3cc(Cl)ccc32)cc1	-3.7	-35.5%	-26.3	u	-6.5%	-24.3%
COc1ccc2c(c1)[nH]c1c(C)nccc12	2.6	-20.6%	-3.8	12.6µM*!	59.8%	u
COc1ccc(C=C2C(=O)N(C)C(=O)N(C)C2=O)cc1COc1ccc(NC(C)=O)cc1	7.1	-17.1%	-10.6	44.7µM*	-2.8%	u
COc1ccc(Cn2c(O)c(/C=N/NC(=O)c3ccncc3)c(=O)[nH]c2=O)cc1	u	u	u	u	48.1%	u
CC(=O)O[C@H](CC(=O)O)C[N+](C)(C)C	3.7	-15.1%	12.4	7.3%[59 µM]	29.0%	9.6%
Cc1cc(C=C2C(=O)N(C)C(=S)N(C)C2=O)c(C)n1-c1ccncc1	-2.2	44.7µM*	11.1	50.1µM*	u	-25.0%
O=C1NC(=O)N(Cc2ccccc2)C(=O)/C1=C/c1cnn(-c2ccccc2)c1	x	x	x	5.62µM*	x	u
N#Cc1cc2c(nc1SCC(=O)Nc1ccc(C(F)(F)F)cc1)C1CCN2CC1	x	-4.1%	x	5.2%[59 µM]	35.6%	0.0%
COc1ccc(CC2NC[C@H](O)[C@H]2OC(C)=O)cc1 (stereo partly drawn)	x	x	x	-10.0%[2.33 µM]	x	x
CN(C)c1ccc(NC(=O)CN2C(=O)CN=C(c3ccccc3)c3cc(Cl)ccc32)cc1	u	28.2µM*	-6.2	39.8µM*	u	35.5µM*
CC1CC[C@@]2(NC1)OC1CC3C4CC[C@@H]5CC(O)CC[C@@]5(C)C4CC[C@]3(C)C1C2C (stereo partly drawn)	x	x	x	-6.4%[2.33 µM]	x	x
SMILES	Six1-Eya2 inh	JMJD2A Tudor inh	CtBP-E1A blk	G9a block	HP1b chromo inh	BAZ2B block
CC(=O)N1C[C@H](O)C[C@H]1C(=O)O	-3.2	u	6.2	-15.8%[59 µM]	27.6%	7.9%
O=C(O)c1ccccc1-c1c2cc(Br)c(=O)cc-2oc2[c]([Hg])c(O)c(Br)cc12	x	x	x	0.891µM*	x	x
O[C@H]1CCCC[C@H]1N1CCC(c2ccccc2)CC1	x	x	x	13.7%[21.5 µM]	x	x
CC1(C)C(O)CC(O)[C@]2(C)C1CC(=O)[C@]1(C)C2CC[C@@]2(C)C(c3ccoc3)OC(=O)C3OC321 (stereo partly drawn)	x	x	x	0.5%[2.33 µM]	x	x
COc1ccccc1NC(=O)Cn1c(=O)n(-c2cccc(Cl)c2)c(=O)c2sc3ccccc3c21	x	-10.6%	x	-8.0%[59 µM]	39.1%	-11.2%
CN1C(=O)N(C)C(=O)C2(Cc3cc(NC(=O)c4ccc(F)cc4)ccc3N3CCCC32)C1=O (stereo not drawn)	-13.8	u	-0.4	x	-18.4%[57 µM]	16.7%
CC1CCCCN1CCNS(=O)(=O)c1ccc2c(c1)oc(=O)n2C (stereo not drawn)	-0.3	-15.3%	3.3	u	23.1%	2.4%

Compound activity: PubChem BioAssay, National Center for Advancing Translational Sciences (NCATS)
